Inconclusive results are not listed. The source made the active and inactive calls. Unless noted, calls follow the shape of the full dose curve.
Experiments:
[1] = Nuclear factor erythroid 2-related factor 2/antioxidant responsive element (Nrf2/ARE) small molecule agonists: qHTS cell viability counter screen in human keratinocytes (AID 1919968; active = well fitted curve in the direction sought with a large enough effect in the repeat runs; an effect the other way counts as inactive or inconclusive; also: nearly all actives have a fitted effect of over 55% in size)
Method in brief: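 Stably transfected HaCaT (KeratinoSens), 1,500/well. Test agents in DMSO were applied for 23 h, 37 C/5% CO2. CellTiter-Fluor was incubated 1 h before the fluorescence read.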

[2] = Nuclear factor erythroid 2-related factor 2/antioxidant responsive element (Nrf2/ARE) small molecule agonists: luciferase reporter gene qHTS assay in human keratinocytes (AID 1919969); also: nearly all actives have a fitted effect of over 35% in size
[3] = target: Gonadotropin-releasing hormone receptor (Homo sapiens) (UniProt P30968); test: Human gonadotropin-releasing hormone receptor (GnRHR) small molecule agonists, calcium flux assay in GnRHR-HEK293 cells (AID 1920063); also: nearly all actives have a fitted effect of over 35% in size
Sequence of Gonadotropin-releasing hormone receptor (Homo sapiens) (P30968 whole entry, looked up): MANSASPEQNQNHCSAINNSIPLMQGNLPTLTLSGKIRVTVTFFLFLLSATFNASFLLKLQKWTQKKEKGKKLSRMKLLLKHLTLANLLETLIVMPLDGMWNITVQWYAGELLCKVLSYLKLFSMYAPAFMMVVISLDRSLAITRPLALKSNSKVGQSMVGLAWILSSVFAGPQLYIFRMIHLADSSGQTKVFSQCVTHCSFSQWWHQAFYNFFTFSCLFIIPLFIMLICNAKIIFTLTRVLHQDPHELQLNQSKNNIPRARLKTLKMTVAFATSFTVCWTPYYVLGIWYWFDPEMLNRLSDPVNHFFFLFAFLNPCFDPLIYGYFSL
Method in brief: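 Stable human GnRHR HEK293 line. 18 h plating, then calcium dye for 1 h at 37 C. Agonist-mode compound addition from DMSO stocks; fluorescence monitored 3 min.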

[4] = target: KiSS-1 receptor (Homo sapiens) (UniProt Q969F8); test: Human kisspeptin (KISS1R) small molecule agonists, calcium flux assay in KISS1R-HEK293 cells (AID 1920064; active = well fitted curve in the direction sought with a large enough effect in the repeat runs; an effect the other way counts as inactive or inconclusive)
Sequence of KiSS-1 receptor (Homo sapiens) (Q969F8 whole entry, looked up): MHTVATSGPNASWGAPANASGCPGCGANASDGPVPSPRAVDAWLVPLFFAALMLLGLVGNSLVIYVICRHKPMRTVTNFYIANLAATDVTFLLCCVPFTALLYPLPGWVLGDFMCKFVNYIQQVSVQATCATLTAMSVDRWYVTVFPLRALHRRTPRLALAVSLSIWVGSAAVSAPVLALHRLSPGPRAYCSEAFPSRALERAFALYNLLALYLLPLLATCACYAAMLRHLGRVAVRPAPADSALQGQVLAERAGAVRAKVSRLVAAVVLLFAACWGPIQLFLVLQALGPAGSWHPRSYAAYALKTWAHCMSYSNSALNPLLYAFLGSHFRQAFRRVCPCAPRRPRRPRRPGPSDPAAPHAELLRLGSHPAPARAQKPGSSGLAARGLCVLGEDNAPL
Method in brief: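 After overnight (18 h) culture at 37 C/5% CO2, human KISS1R-HEK293 cells received calcium dye for 1 h, then test compound; emission at 540 nm (excitation 480 nm) was tracked for 3 min.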

[5] = G protein-coupled receptor (GPCR) small molecule agonists, calcium flux assay: HEK293 wild type cell line counter screen (AID 1920065)
Method in brief: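 Following 18 h incubation at 37 C/5% CO2, plates got calcium dye for 1 h; compounds, ATP or DMSO were then pinned in and fluorescence followed kinetically (480/540 nm).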

[6] = p53 small molecule agonists, cell-based qHTS assay with human liver microsomes (AID 1963577);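 also: p53 response element beta-lactamase reporter cells with liver microsomes plus NADPH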
Method in brief: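 Metabolically competent format: test substances, human liver microsomes and NADPH (both 0.5 mg/mL final) incubated with p53RE-bla cells 16 h at 37 C. Beta-lactamase reporter signal then quantified by fluorescence.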

[7] = p53 small molecule agonists, cell-based qHTS assay with rat liver microsomes (AID 1963578)
Method in brief: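 Each plate received p53RE-bla cells, then compound, then rat liver microsomes and NADPH (both 0.5 mg/mL final). Plates were held 16 h at 37 C, and beta-lactamase activity was detected with LiveBLAzer over 2 h.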

[8] = p53 small molecule agonists, cell-based qHTS assay with human liver microsomes: qHTS cell viability counter screen (AID 1963579); also: nearly all actives have a fitted effect of over 45% in size
Method in brief: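 Tox21 library compounds, delivered from DMSO stocks, were tested on p53RE-bla cells together with 0.5 mg/mL human liver microsomes and 0.5 mg/mL NADPH (final) over 16 h at 37 C; CellTiter-Glo luminescence served as the cytotoxicity measure.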

[9] = p53 small molecule agonists, cell-based qHTS assay with rat liver microsomes: qHTS cell viability counter screen (AID 1963580); also: nearly all actives have a fitted effect of over 45% in size
Method in brief: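 After the beta-lactamase ratio was read, CellTiter-Glo was added to the same wells and luminescence measured at 30 min; cells had been treated 16 h at 37 C with compounds, rat liver microsomes and NADPH (0.5 mg/mL final each).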

[10] = p53 small molecule agonists, cell-based qHTS assay: qHTS cell viability counter screen (AID 1963581); also: nearly all actives have a fitted effect of over 45% in size
Method in brief: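 qHTS counter screen: 16 h compound exposure at 37 C of p53RE-bla HCT-116 cells (4,000 per well, seeded 5 h prior), cell viability by ATP luminescence.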

[11] = p53 small molecule agonists, cell-based qHTS assay (AID 1963582; active = well fitted activation curve with a large enough effect in the signal ratio in the repeat runs, not every such curve was filed as active; the % refers to the signal ratio)
Method in brief: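 Measured: fluorescence from cleaved LiveBLAzer substrate. System: p53RE-bla cells, 16 h compound treatment at 37 C, 2 h substrate step at room temperature.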

[12] = target: 5-hydroxytryptamine receptor 2A (Homo sapiens) (UniProt P28223); test: 5-hydroxytryptamine receptor 2A (HTR2A) small molecule antagonists, cell-based qHTS assay (AID 1963586); also: nearly all actives have a fitted effect of over 45% in size
Sequence of 5-hydroxytryptamine receptor 2A (Homo sapiens) (P28223 whole entry, looked up): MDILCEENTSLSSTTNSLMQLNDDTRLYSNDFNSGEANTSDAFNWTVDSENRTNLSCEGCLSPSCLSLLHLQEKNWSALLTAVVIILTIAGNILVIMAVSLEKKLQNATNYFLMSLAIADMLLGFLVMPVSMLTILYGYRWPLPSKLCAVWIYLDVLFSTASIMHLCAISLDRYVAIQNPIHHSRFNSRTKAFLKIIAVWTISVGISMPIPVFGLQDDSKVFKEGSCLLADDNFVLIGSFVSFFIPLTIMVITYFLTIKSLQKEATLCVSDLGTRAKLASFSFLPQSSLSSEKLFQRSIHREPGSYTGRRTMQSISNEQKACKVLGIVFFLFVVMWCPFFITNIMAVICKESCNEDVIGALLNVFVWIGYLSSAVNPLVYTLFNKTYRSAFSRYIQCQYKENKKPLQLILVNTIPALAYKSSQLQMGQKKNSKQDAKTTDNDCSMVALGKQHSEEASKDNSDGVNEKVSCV
Method in brief: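 CHO cells stably expressing human HTR2A were plated for 18 h at 37 C, then loaded with calcium dye for 1 h. Compounds were preincubated 5 min at room temperature before DOI (4 nM solution) was added. Kinetic fluorescence was read for 3 min.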

[13] = target: 5-hydroxytryptamine receptor 2A (Homo sapiens) (UniProt P28223); test: 5-hydroxytryptamine receptor 2A (HTR2A) small molecule agonists, cell-based qHTS assay (AID 1963587); also: nearly all actives have a fitted effect of over 30% in size
Method in brief: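 CHO cells stably expressing human HTR2A, plated 18 h, loaded with calcium dye 1 h at 37 C. Agonist mode: compounds added and intracellular calcium fluorescence recorded kinetically for 2 min at 1 sec intervals.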

[14] = target: Muscarinic acetylcholine receptor M1 (Homo sapiens) (UniProt P11229); test: Cholinergic receptor muscarinic 1 (CHRM1) small molecule antagonists, cell-based qHTS assay (AID 1963588); also: nearly all actives have a fitted effect of over 40% in size
Sequence of Muscarinic acetylcholine receptor M1 (Homo sapiens) (P11229 whole entry, looked up): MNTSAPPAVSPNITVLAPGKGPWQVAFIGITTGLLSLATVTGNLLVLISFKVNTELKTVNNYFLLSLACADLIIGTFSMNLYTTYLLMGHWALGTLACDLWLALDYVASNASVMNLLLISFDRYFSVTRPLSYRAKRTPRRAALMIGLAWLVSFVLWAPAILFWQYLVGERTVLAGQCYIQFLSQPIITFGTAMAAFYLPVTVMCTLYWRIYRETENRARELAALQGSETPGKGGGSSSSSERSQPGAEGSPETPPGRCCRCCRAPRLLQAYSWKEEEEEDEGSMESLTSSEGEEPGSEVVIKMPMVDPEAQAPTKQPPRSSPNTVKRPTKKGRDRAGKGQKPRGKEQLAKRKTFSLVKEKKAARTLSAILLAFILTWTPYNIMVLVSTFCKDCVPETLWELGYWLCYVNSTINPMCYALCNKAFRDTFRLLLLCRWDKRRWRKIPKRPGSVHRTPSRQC
Method in brief: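 Compounds were tested at 15 concentrations in three independent runs. Dye-loaded CHRM1-CHO cells were exposed 5 min at room temperature before stimulation by acetylcholine added at 50nM. Intracellular calcium was read kinetically on FDSS for 3 min.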

[15] = cAMP Responsive Elements (CRE) small molecule antagonists, cell-based qHTS assay (AID 1963591; active = well fitted inhibition curve with a large enough effect in the signal ratio in the repeat runs, not every such curve was filed as active; the % refers to the signal ratio)
Method in brief: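 Reporter line CRE-bla HEK 293T in dialyzed-FBS DMEM; cells preincubated 18 h, treated 3 h with compound plus NKH477 (0.25 uM final); LiveBLAzer FRET, 2 h RT.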

[16] = target: Beta-2 adrenergic receptor (Homo sapiens) (UniProt P07550); test: Adrenergic beta2 receptor (ADRB2) small molecule antagonists, cell-based qHTS assay (AID 1963592); also: series mostly up to about 92 µM; nearly all actives have a fitted effect of over 50% in size
Sequence of Beta-2 adrenergic receptor (Homo sapiens) (P07550 whole entry, looked up): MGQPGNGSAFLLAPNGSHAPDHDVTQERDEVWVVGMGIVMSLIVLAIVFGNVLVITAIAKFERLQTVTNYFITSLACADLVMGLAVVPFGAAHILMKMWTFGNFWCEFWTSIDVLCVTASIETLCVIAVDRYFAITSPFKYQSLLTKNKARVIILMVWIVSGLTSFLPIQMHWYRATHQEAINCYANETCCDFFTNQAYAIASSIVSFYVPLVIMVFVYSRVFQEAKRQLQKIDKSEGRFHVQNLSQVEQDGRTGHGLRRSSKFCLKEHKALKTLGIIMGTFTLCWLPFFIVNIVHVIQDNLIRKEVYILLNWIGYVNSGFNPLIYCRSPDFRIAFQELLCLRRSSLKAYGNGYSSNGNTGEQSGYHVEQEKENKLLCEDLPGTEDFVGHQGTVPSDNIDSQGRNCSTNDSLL
Method in brief: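 Assay format: CHO-ADRB2 cells, 18-20hr seeding at 37C/5% CO2, then compound plus 1nM isoproterenol agonist mix for 0.5hr RT. Homogeneous time-resolved fluorescence cAMP detection after 1hr, expressed as 665/615 nm ratio.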

[17] = target: D(2) dopamine receptor (Homo sapiens) (UniProt P14416); test: Dopamine D2 receptor (DRD2) small molecule agonists, cell-based qHTS assay (AID 1963594); also: nearly all actives have a fitted effect of over 35% in size
Sequence of D(2) dopamine receptor (Homo sapiens) (P14416 whole entry, looked up): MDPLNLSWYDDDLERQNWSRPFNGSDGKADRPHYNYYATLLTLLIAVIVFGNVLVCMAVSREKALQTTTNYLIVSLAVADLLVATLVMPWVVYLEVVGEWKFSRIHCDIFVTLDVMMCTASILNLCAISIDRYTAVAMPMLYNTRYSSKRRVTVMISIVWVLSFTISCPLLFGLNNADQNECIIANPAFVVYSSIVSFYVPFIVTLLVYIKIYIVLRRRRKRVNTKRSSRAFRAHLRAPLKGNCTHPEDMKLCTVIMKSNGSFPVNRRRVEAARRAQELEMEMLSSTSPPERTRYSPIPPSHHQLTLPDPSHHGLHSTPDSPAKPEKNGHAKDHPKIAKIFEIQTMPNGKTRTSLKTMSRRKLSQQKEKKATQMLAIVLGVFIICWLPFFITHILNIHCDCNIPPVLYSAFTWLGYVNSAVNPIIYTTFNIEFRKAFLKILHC
Method in brief: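 HEK293 cells stably expressing human DRD2, pre-treated with PDE inhibitor Ro20-1724 (0.1 mM final) and compound 10 min at room temperature, then stimulated with NKH477 (200nM […]) for 30 min. cAMP read by HTRF (665/620 nm).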

[18] = target: D(2) dopamine receptor (Homo sapiens) (UniProt P14416); test: Dopamine D2 receptor (DRD2) small molecule antagonists, cell-based qHTS assay (AID 1963595; active = well fitted inhibition curve with a large enough effect in the signal ratio in the repeat runs, with a control signal flat; the % refers to the signal ratio)
Method in brief: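 HTRF cAMP read-out at 665 and 620 nm emission (340 nm excitation). Antagonist mode: compounds were tested against 12 nM quinpirole in DRD2-HEK293 cells, with 200 nM NKH477 raising cAMP and 0.1 mM Ro20-1724 blocking its breakdown.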

[19] = cAMP Responsive Elements (CRE) small molecule agonists, cell-based qHTS assay (AID 1963590)
Method in brief: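 Test agents in DMSO were incubated 3 h at 37 C/5% CO2 with CRE-bla HEK 293T cells seeded 18 h earlier; LiveBLAzer B/G FRET substrate was added and read after 2 h at room temperature.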

[20] = target: Beta-2 adrenergic receptor (Homo sapiens) (UniProt P07550); test: Adrenergic beta2 receptor (ADRB2) small molecule agonists, cell-based qHTS assay (AID 1963593);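 also: CHO cells stably overexpressing human ADRB2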
Method in brief: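 CHO cells stably over-expressing ADRB2 were plated overnight at 37C, then dosed with compounds plus a stimulation mix containing 100uM IBMX and 25uM Ro-20-1724 for 0.5hr at room temperature. cAMP was measured by HTRF competition, 1hr.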

Measured: Potency

CC(C)(CO)CO
inactive: [1] | [2] | [3] | [4] | [5] | [6] | [7] | [8] | [9] | [10] | [11] | [12] | [13] | [14] | [15] | [16] | [17] | [18]

C=Cc1ccc(C)cc1
inactive: [1] | [2] | [3] | [4] | [5] | [6] | [7] | [8] | [9] | [10] | [11] | [12] | [13] | [19] | [15] | [16] | [20] | [17] | [18]

COCCOCCOCCO
inactive: [1] | [2] | [3] | [4] | [5] | [6] | [7] | [8] | [9] | [10] | [11] | [12] | [13] | [14] | [19] | [15] | [16] | [20] | [17] | [18]

CCCCCCCCCCCCCCCC(=O)OC(C)C
inactive: [1] | [2] | [3] | [4] | [5] | [6] | [7] | [8] | [9] | [10] | [11] | [12] | [13] | [19] | [15] | [16] | [17] | [18]

O=c1[nH]c(=O)n([C@H]2C[C@H](O)[C@@H](CO)O2)cc1Br
inactive: [1] | [2] | [3] | [4] | [5] | [6] | [7] | [8] | [9] | [10] | [11] | [12] | [13] | [15] | [16] | [20] | [17] | [18]

C=C[Si](OCCOC)(OCCOC)OCCOC
inactive: [1] | [2] | [3] | [4] | [5] | [6] | [7] | [8] | [9] | [10] | [11] | [13] | [14] | [19] | [15] | [16] | [20] | [17] | [18]

CNC[C@H](O)[C@@H](O)[C@H](O)[C@H](O)CO
inactive: [1] | [2] | [3] | [4] | [5] | [6] | [7] | [8] | [9] | [10] | [11] | [12] | [13] | [19] | [15] | [16] | [17]

C=CC(=O)OCCC(=O)O
inactive: [1] | [2] | [3] | [4] | [5] | [6] | [7] | [8] | [9] | [10] | [11] | [12] | [13] | [14] | [19] | [15] | [16] | [20] | [17] | [18]

Source: PubChem BioAssay (Tox21)
